One assay concerns the target Albumin (Bos taurus) (UniProt P02769). In words: compounds binding labelled BSA control protein – biochemical, small-molecule microarray, Alexa647 label, 635/667 nm fluorescence, artefact control for SMM control protein annotation, profiling panel (AID 1118).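 Further: score merges 667 nm emission intensity and signal-to-noise per printed compound spot.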 Conditions: BSA-A647 binding, fluorescence 635 nm, higher = more signal.
The nature of assay [1]: probe aXIP binding to arrayed compounds – biochemical, NeuroSMM set, 635/667 nm fluorescence, primary screen (AID 1119).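 Further: probe is the protein aXip251-270 applied at 1 µg/mL to compound-printed slides; binding of probe to printed compounds measured as 667 nm fluorescence plus signal to noise.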 Conditions: small-molecule microarray, higher = more signal, called active from +8 up or from −8 down.
A short description of assay [2]: probe aNOTCH3 binding on compound microarray – biochemical, small-molecule microarray, 635/667 nm fluorescence, primary screen (AID 1120).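 Further: probe is a biotin-tagged antibody raised against NOTCH3 rather than NOTCH3 protein; score merges spot fluorescence near 667 nm with spot signal to noise.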 Conditions: higher = more signal.
Assay [3] is described as follows: probe aNOTCH2 binding on compound microarray – biochemical, small-molecule microarray, 635/667 nm fluorescence, primary screen (AID 1121).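 Further: score merges feature fluorescence read at 667 nm with its signal to noise.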 Conditions: higher = more signal.
In assay [4] the target is Carbonic anhydrase 2 (Homo sapiens) (UniProt P00918). The assay is described as follows: compounds binding carbonic anhydrase 2 – biochemical, small-molecule microarray, Alexa647-labelled CAII, profiling panel (AID 1122). Conditions: CAII-A647 binding fluorescence, higher = more signal.
The nature of assay [5]: COS7 lysate on small-molecule microarray, probe aHis, 635 nm (AID 1123).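 Further: z-score combines 667nm fluorescence intensity with signal-to-noise per printed compound spot.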 Conditions: COS7 cell lysate, fluorescence, higher = more signal.
Assay [6] is described as follows: probe aLAP1 signal on lysate-treated microarray – cell lysate, small-molecule microarray, COS7 lysate, primary screen (AID 1124).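 Further: lysate comes from COS7 cells expressing LAP1 and is applied at 0.3 µg/mL; score merges spot fluorescence near 667 nm with signal-to-noise over triplicate slides.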 Conditions: probe aLAP1, fluorescence, higher = more signal.
Another assay relates to Sam68 (KHDRBS1). In words: compounds binding KHDRBS1 protein – biochemical, small-molecule microarray, 635 nm fluorescence, primary screen (AID 1125).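 Further: score merges 667 nm channel intensity with signal to noise over triplicate slides.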 Conditions: higher = more signal.
Assay [7] relates to Chordin-like protein 2 (CHRDL2). In words: compounds binding chordin-like 2 – biochemical, small-molecule microarray, 635 nm fluorescence, primary screen (AID 1126).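 Further: printed compound slides probed with Chrdl2 protein at 4 µg/mL for 1 h at 4 C; score merges 667 nm emission intensity with signal to noise over three replicate slides.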 Conditions: fluorescence 635 nm, higher = more signal.
Assay [8] concerns the target Concanavalin-A (Canavalia ensiformis) (UniProt P02866). In words: compounds binding concanavalin A lectin – biochemical, small-molecule microarray, Alexa647 label, 635 nm, artefact control for SMM control protein annotation, primary screen (AID 1127).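 Further: z combines 667 nm emission intensity with signal-to-noise across three replicate slides.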 Conditions: ConA-A647 binding fluorescence, higher = more signal.
Assay [9] is described as follows: compounds binding Alexa647 anti-His antibody – biochemical, small-molecule microarray, 635 nm fluorescence, artefact control for SMM control protein annotation, primary screen (AID 1128).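 Further: score merges feature fluorescence with signal-to-noise for each printed compound spot.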 Conditions: higher = more signal.
The test system of assay [10] is Human papillomavirus type 1a E7 protein (residues 1-88). The assay is described as follows: HPV1a E7 small-molecule binders, primary screen, biochemical, small-molecule microarray, residues 1-88, 635 nm (AID 1129). Conditions: small-molecule microarray binding, fluorescence 635 nm; higher = more signal.
In assay [11] the target is Focal adhesion kinase 1 (Homo sapiens) (UniProt Q05397). The assay is described as follows: PTK2 protein binding on printed compound slides – biochemical, small-molecule microarray, 635/667 nm fluorescence, BSA, DTT, primary screen (AID 1130).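 Further: composite of spot emission at 667 nm and signal to noise over triplicate slides.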 Conditions: 635 nm fluorescence, higher = more signal.
In assay [12] the test system is Fibrinogen (Alexa647-labelled). The assay is described as follows: Alexa647-fibrinogen binding to printed small molecules – biochemical, small-molecule microarray, 635/667 nm fluorescence, artefact control for SMM control-protein annotation, profiling panel (AID 1131).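 Further: z-score merges 667 nm fluorescence with per-spot signal-to-noise over triplicate slides.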 Conditions: fibrinogen-A647 binding fluorescence, higher = more signal.
Assay [13] has as its target Follistatin (Homo sapiens) (UniProt P19883). In words: FST protein binding to printed compounds – biochemical, small-molecule microarray, 635/667 nm fluorescence, primary screen (AID 1132). Conditions: 635 nm fluorescence, higher = more signal.
Assay [14] addresses Fibroblast growth factor 2 (Homo sapiens) (UniProt P09038). The assay is described as follows: basic fibroblast growth factor binding to printed compounds – biochemical, small-molecule microarray, 635/667 nm fluorescence, primary screen (AID 1133). Conditions: FGF2, fluorescence 635/667, higher = more signal.
Assay [15] is described as follows: JC-1 mitochondrial potential readout, lung cancer cells – cell-based, A549, JC-1 fluorescence, basal, 24 h, 100 nL, profiling panel (AID 1138).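 Further: A549 lung adenocarcinoma cells under basal conditions with no added stimulus; test concentration not given here.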 Conditions: higher = more signal.
The subject of the next assay is Lefty1. The assay is described as follows: Lefty1 protein binding to printed compounds – biochemical, small-molecule microarray, 635/667 nm fluorescence, primary screen (AID 1139). Conditions: fluorescence 635/667, higher = more signal.
For assay [16], the system named is wheat germ agglutinin (Triticum aestivum), Alexa647-labelled. The assay is described as follows: Alexa647-WGA lectin binding to printed small molecules – biochemical, small-molecule microarray, 635/667 nm fluorescence, artefact control for SMM control-protein annotation, profiling panel (AID 1140).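 Further: score merges 667 nm feature emission with signal to noise over triplicate slides.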 Conditions: WGA-A647 binding, 635 nm fluorescence, higher = more signal.

Assay [17] addresses Luciferin 4-monooxygenase (Photinus pyralis) (UniProt P08659). In words: inhibition of purified Photinus pyralis luciferase – biochemical, luminescence, purified enzyme, 2006 set, primary screen (AID 1141).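 Further: cell-free assay with purified firefly luciferase at 100 ng per well in PBS; test concentration not given here.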 Conditions: purified firefly luciferase, SteadyGlo luminescence, 30 min; higher = more signal, called active from +8 up or from −8 down.

Calls of active or inactive are those of the source.

Luciferin 4-monooxygenase (Photinus pyralis), sequence (P08659 whole entry, looked up): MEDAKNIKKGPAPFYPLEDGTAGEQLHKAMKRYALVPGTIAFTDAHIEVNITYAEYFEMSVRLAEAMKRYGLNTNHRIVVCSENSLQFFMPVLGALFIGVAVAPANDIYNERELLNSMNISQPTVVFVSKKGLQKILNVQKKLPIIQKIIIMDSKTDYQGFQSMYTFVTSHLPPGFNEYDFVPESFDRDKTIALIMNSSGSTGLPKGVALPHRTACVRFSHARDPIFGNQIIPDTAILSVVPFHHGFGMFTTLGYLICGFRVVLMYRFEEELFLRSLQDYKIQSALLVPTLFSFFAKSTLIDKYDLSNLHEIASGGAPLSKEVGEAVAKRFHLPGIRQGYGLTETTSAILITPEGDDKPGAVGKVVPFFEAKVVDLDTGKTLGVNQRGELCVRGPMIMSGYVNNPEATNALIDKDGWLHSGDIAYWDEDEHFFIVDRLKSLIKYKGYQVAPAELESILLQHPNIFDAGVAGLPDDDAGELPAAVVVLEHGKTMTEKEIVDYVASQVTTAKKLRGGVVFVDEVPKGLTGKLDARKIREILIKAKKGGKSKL
Focal adhesion kinase 1 (Homo sapiens), sequence (Q05397 whole entry, looked up): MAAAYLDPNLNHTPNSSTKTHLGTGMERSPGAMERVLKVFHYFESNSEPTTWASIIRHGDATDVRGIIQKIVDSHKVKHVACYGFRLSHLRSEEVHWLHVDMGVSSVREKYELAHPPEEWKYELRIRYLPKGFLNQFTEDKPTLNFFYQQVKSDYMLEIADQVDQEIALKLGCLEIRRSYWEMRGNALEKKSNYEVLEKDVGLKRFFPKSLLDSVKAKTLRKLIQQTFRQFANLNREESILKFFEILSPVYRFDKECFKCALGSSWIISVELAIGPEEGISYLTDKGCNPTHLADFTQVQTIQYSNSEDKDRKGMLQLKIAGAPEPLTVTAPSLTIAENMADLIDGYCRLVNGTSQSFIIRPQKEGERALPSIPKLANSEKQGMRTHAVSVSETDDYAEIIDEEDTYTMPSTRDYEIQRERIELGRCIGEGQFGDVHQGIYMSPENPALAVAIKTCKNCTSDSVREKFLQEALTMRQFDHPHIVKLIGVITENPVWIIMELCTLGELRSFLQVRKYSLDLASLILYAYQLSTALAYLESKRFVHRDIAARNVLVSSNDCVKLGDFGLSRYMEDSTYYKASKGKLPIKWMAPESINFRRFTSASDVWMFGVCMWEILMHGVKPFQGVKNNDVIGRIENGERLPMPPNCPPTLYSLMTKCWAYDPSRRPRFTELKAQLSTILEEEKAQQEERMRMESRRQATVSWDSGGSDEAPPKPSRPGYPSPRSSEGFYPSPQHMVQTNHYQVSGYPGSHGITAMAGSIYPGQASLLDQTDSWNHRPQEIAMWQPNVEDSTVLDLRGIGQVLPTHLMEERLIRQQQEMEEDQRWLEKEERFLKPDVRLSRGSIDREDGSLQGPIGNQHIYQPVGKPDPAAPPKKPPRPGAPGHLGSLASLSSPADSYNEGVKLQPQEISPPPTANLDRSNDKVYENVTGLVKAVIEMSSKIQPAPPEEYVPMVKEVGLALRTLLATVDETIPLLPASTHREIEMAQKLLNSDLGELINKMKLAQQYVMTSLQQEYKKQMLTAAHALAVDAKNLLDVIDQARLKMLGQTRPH
Follistatin (Homo sapiens), sequence (P19883 whole entry, looked up): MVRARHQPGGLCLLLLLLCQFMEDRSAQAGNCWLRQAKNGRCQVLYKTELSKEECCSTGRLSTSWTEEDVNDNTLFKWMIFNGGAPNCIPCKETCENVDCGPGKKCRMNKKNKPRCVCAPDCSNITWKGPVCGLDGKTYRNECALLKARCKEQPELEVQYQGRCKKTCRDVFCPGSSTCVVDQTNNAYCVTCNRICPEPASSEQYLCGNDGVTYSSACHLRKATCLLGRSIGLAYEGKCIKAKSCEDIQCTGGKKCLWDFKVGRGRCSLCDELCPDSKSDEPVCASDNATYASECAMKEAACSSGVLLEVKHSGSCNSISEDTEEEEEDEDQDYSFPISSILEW
Concanavalin-A (Canavalia ensiformis), sequence (P02866 whole entry, looked up): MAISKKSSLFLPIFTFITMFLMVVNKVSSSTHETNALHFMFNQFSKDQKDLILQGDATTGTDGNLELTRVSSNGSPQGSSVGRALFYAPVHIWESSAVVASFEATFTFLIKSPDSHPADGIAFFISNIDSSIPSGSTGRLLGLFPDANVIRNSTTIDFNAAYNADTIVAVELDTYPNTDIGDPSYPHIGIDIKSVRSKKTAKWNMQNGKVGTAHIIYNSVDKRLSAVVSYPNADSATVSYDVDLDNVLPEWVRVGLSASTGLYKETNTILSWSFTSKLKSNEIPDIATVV
Albumin (Bos taurus), sequence (P02769 whole entry, looked up): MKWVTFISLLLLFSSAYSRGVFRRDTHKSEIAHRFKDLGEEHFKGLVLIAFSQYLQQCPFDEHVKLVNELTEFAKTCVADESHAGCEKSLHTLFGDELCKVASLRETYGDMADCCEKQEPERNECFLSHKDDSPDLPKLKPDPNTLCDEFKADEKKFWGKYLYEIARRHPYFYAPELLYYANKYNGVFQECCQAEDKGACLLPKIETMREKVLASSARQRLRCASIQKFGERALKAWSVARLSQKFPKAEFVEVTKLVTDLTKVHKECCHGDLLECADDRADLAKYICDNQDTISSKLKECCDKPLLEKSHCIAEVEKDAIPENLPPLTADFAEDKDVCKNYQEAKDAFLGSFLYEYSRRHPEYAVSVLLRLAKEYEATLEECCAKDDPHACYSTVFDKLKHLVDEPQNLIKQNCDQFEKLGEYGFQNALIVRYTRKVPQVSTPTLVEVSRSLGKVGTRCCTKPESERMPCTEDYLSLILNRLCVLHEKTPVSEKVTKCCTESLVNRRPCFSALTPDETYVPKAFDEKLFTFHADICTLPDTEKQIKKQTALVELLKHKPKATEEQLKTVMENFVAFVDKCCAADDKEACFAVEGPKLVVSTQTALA
Fibroblast growth factor 2 (Homo sapiens), sequence (P09038 whole entry, looked up): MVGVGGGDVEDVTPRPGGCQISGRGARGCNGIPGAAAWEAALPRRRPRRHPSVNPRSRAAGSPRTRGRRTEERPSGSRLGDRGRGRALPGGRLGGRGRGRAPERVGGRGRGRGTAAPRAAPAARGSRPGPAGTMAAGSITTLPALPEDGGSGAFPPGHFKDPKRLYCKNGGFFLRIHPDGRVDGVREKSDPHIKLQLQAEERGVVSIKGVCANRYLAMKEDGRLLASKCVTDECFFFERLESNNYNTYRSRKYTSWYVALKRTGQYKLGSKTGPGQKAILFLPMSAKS

On to `CC(C)Cc1ccc(CN2CC[C@@H](NC(=O)Nc3ccccc3)C2)cc1`, for which the composite z-score with Albumin (Bos taurus) is 0.476; in assay [2], -0.133; in assay [3], -0.0974; in assay [4], 0.119; in [5], -0.104; in [6], 0.397. For the same compound, the composite z-score with Sam68 (KHDRBS1) is -0.0489; in [7], 0.214; in [8], -0.0211; in [9], -0.0844; in assay [10], -1.63; in assay [11] it was 0.0749. Also, the composite z-score was 0.494 in assay [12]; -0.182 in assay [13]; -0.0224 in [14]; 0.08 in the assay on Lefty1; 0.244 in assay [16]. Moreover, the composite Z-score in assay [1] is -0.119 (inactive). The figures for the z-score in assay [15] and in assay [17] were -0.749 and 0.398 (inactive), respectively.

For the compound `CN1C(=O)C2C=CC(C(O)c3cccc(O)c3)N(Nc3ccccc3)C2C1=O` (stereo not given), the composite z-score in the assay with Albumin (Bos taurus) is 0.976; in [2], 0.17; in assay [3], -0.14; in assay [4], 0.552; in assay [5], 0.247; in assay [6], -0.279. Also, the composite z-score was -0.172 in the assay on Sam68 (KHDRBS1); -0.246 in assay [7]; 0.312 in assay [8]; 0.71 in [9]; 0.545 in [10]; 0.214 in assay [11]. Besides, the composite z-score in assay [12] is 0.441; in [13] it was 0.214; in assay [14] it was -0.191; with Lefty1, 0.152; in assay [16] it was 0.275. Also, the composite Z-score in assay [1] is 0.501 (inactive). In addition, the z-score is 1.19 in assay [15] and 0.991 (inactive) in assay [17].

Regarding `COC(=O)[C@@]1(Cc2ccc(F)cc2)[C@H]2c3cc(C(=O)N(C)C)n(CCc4ccc(O)c(OC)c4)c3C[C@H]2CN1C(=O)c1ccccc1`, the composite z-score in the assay with Albumin (Bos taurus) is 0.24; in assay [2] it was 0.842; in assay [3], 1.02; in assay [4], 0.25; in assay [5], 0.694; in assay [6] it was 0.311. For the same compound, the composite z-score in the assay on Sam68 (KHDRBS1) was 0.326; in assay [7] it was 0.497; in assay [8], -0.0415; in [9], 0.339; in [10] it was 0.923; in assay [11] it was 0.0947. The composite z-score in assay [12] was 0.886; in [13] it was 0.472; in assay [14] it was 0.741; in the assay on Lefty1, -0.244; in assay [16] it was 0.312. Also, the composite Z-score in assay [1] is -0.399 (inactive). Besides, the z-score in assay [15] is 0.345; in [17], 0.215 (inactive).

As for `CCOC(=O)C[C@H]1[C@H](OC(=O)c2ccccc2-c2ccccc2)[C@@H](NC(=O)C2CCCCC2)c2cc(OCCCO)ccc2N1C(=O)Cc1ccc(OC)cc1`, the composite z-score was 0.0179 with Albumin (Bos taurus); -0.046 in assay [2]; -0.122 in [3]; 0.0935 in assay [4]; 0.0644 in [5]; 0.0035 in assay [6]. The composite z-score was -0.0019 in the assay on Sam68 (KHDRBS1); -0.292 in assay [7]; 0.0384 in assay [8]; 0.0271 in [9]; -0.525 in assay [10]; 0.559 in assay [11]. For the same compound, the composite z-score was -0.873 in assay [12]; -0.211 in [13]; -0.377 in assay [14]; 0.442 with Lefty1; 0.752 in assay [16]. Further, in assay [1], the composite Z-score is -0.483 (inactive). The z-score in [15] was 1.58; in assay [17], 0.0079 (inactive).

On to `COc1cc2c(cc1O)C(C)N(Cc1ccc([N+](=O)[O-])o1)CC2` (stereo not given), for which the composite z-score with Albumin (Bos taurus) was found to be 0.831; in [2], 0.348; in assay [3] it was 0.0746; in assay [4], 0.512; in assay [5] it was 0.68; in [6], 1.57. For the same compound, the composite z-score is 1.33 with Sam68 (KHDRBS1); -0.622 in [7]; 1.17 in assay [8]; 1.63 in assay [9]; 1.1 in [10]; 0.243 in [11]. Also, the composite z-score was 0.824 in assay [12]; 0.542 in [13]; 0.18 in assay [14]; 0.18 in the assay on Lefty1; 0.918 in assay [16]. Further, the composite Z-score in assay [1] is 0.0948 (inactive). Also, the z-score was 0.275 in [15] and -0.0107 (inactive) in assay [17].

As to `CN(C)CCCNC(=O)[C@@]1(c2ccc([N+](=O)[O-])cc2)CC(=O)N(CC23CC4CC(CC(C4)C2)C3)[C@@H]1c1ccc(CO)cc1I`, the composite z-score is 0.685 with Albumin (Bos taurus); 0.095 in assay [2]; -0.0877 in assay [3]; 0.511 in [4]; 2.86 in [5]; 0.457 in [6]. Also, the composite z-score is 1.28 in the assay with Sam68 (KHDRBS1); 0.731 in assay [7]; 1.14 in assay [8]; 1.46 in assay [9]; 1.21 in assay [10]; -0.0381 in assay [11]. Further, the composite z-score in [12] stood at 0.846; in [13], 1.35; in assay [14], 1.34; in the assay on Lefty1 it was 1.5; in assay [16], 0.674. Further, in [1], the composite Z-score is -0.729 (inactive). The z-score in [15] is -2.32; in assay [17] it was -1.46 (inactive).
